Assay outcomes (PubChem BioAssay)
Myeloid diff 2: compounds promoting myeloid differentiation; ER-HoxA9 myeloid progenitors, lysozyme-GFP differentiation, flow cytometry; calls only at 10 µM; 360,000 tested, 1% active; AID 624256;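 active means normalized GFP-positive differentiation at or above the plate's own cutoff, the solvent-only control mean plus 3 SD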;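 further: cells exposed to compound for four days before flow analysis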
Exocytosis inh: blocks lytic granule exocytosis | inhibition, % at 10 µM | 360,000 tested, 0.66% active | AID 651702 | TALL-104 LAMP-1 surface exposure, flow cytometry; cells stimulated with thapsigargin and PMA;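 active means inhibition above about 55%, limit read from the data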
ABCB6 inh 2: inhibitors of human ABC transporter ABCB6. 360,000 tested, 0.19% active. K562-ABCB6 porphyrin accumulation, flow cytometry, 1 h; active compounds read low. Q9NP58. fluorescence ratio to DMSO, % at 10 µM;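 active means fluorescence ratio to DMSO below 75%, the collection mean minus 3 SD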;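 further: signal is porphyrin accumulated inside mitochondria; 100% equals median channel fluorescence of DMSO control wells; lower ratio means ABCB6 inhibition with less porphyrin fluorescence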
* marks the source's active call; other numbers are inactive results; i = inactive; / = not tested or not shown; + = active, no number. Sampled rows, rich in hits. Any-hit rate of the full collection: about 1.8%.

SMILES | Myeloid diff 2 | Exocytosis inh | ABCB6 inh 2
CCCOc1ccc(C(=O)Nc2ccc(N3CCN(C(=O)c4ccco4)CC3)cc2)cc1 | i | 1.5 | 99.0
COc1ccc(C(=O)OCC(=O)c2ccc(F)cc2)cc1OC | i | -6.2 | 100.0
COc1ccc(C2=CC(=O)CCC2)cc1 | i | 93.6* | 101.0
O=C(CN1CCC(n2cnc3cc(F)ccc32)CC1)Nc1ccccc1Br | i | -1.6 | 96.0
Cc1ccc(C(=O)N2c3ccccc3Sc3ccccc32)cc1 | i | -1.3 | 97.0
COc1ccc(S(=O)(=O)N2CCCC2CNC(=O)C(=O)NCc2ccccn2)cc1 (centres undefined) | i | -1.4 | 94.0
CCN(CC)S(=O)(=O)c1ccc(C)c(NS(=O)(=O)c2cc(/C=C/C(=O)O)cc(OC)c2OC)c1 | i | -3.5 | 98.0
CN(CC(=O)Nc1ccccc1Cl)C(=O)CSc1nc2ccccc2s1 | i | -4.6 | 101.0
O=S1(=O)N=C(c2ccccc2)C=C(c2ccccc2)N1 | i | -1.3 | 99.0
C[C@H](CO)N1C[C@H](C)[C@@H](CN(C)S(=O)(=O)c2ccccc2)Oc2ccc(NC(=O)C3CC3)cc2C1=O | i | -3.5 | 104.0
O=C(COc1ccccc1)Nc1nc(-c2cccs2)cs1 | i | -3.0 | 95.0
O=C(CN(C(=O)Cn1nnc(-c2ccccc2F)n1)c1cccc2c1CCCC2)NCc1ccccc1 | + | 28.4 | 90.0
CCOC(=O)C1(CC2CCCCO2)CCN(C(=O)NCc2ccccc2)CC1 (centres undefined) | i | -2.0 | 97.0
CCOC(=O)c1sc2cc([N+](=O)[O-])cc(SCC(C)C)c2c1N | + | -2.5 | i
N#CCC(=O)N1CCN(C=O)CC1 | i | 1.7 | 97.0
COc1cc(NC(=O)CSc2nnnn2C2CCCC2)cc(OC)c1 | i | 13.1 | 101.0
C/C(=N/Nc1nc(-c2ccccc2F)nc2ccccc12)c1ccccc1O | + | -2.2 | 106.0
O=C(O)C1CCCN1S(=O)(=O)c1ccccc1 (centres undefined) | + | 1.9 | 100.0
CSc1ccc(S(=O)(=O)NCc2ccc(Cl)cc2Cl)cc1 | i | 100.2* | 99.0
Cc1cc(Br)ccc1SCC(=O)OCC(=O)c1c(N)n(C)c(=O)n(C)c1=O | + | -3.3 | 97.0
COC(=O)CSc1cc([N+](=O)[O-])ccc1NC(=O)OC | + | -1.9 | 162.0
CC(CN1CCOCC1)OC(=O)c1cccc(Cl)c1 (centres undefined) | i | -1.4 | 99.0
CCOC(=O)N1CCN(C2CC(=O)N(c3ccc(Cl)c(Cl)c3)C2=O)CC1 (centres undefined) | i | 2.1 | 93.0
CN1CCN(c2ccc(NC(=O)c3ccc(-c4ccc(Br)cc4)o3)cc2)CC1 | / | 75.8* | 96.0
COc1ccc(O)c(/C=N/NC(=S)NCCc2ccccc2)c1 | / | 33.4 | 86.0
SMILES | Myeloid diff 2 | Exocytosis inh | ABCB6 inh 2
COc1ccc(-c2csc3ncnc(Sc4nnnn4C)c23)cc1 | + | -1.8 | 94.0
CS(=O)(=O)Nc1ccc2c(c1)[C@H]1C[C@H](CC(=O)NCc3cccc(F)c3)O[C@@H](CO)[C@H]1O2 | i | 14.2 | 110.0
O=C(O)c1cccc(NC(=O)c2cccc(S(=O)(=O)N3CCc4ccccc43)c2)c1 | i | -2.3 | 104.0
Cc1ccc([C@@H]2CC(=O)[C@@H]3CN(S(=O)(=O)c4ccc(C)cc4)[C@H](c4ccc(Cl)cc4)C[C@@H]3N2S(=O)(=O)c2ccc(C)cc2)cc1 | i | 3.8 | 90.0
Nc1ccccc1Nc1cc(-c2ccccc2)nn1-c1ccccc1 | + | 44.3 | 112.0
Cc1ccc(S(=O)(=O)Nc2ccc3c4c(cccc24)CC3)c(C)c1 | + | 1.3 | 91.0
Cn1c(SCc2cccc(F)c2)nnc1-c1ccncc1 | i | 17.3 | 96.0
CCOc1ccccc1C=NNc1ccc([N+](=O)[O-])cn1 | i | 8.6 | 111.0
COc1ccc(-c2cn[nH]c2-c2ccc(OCc3ccc(F)cc3)cc2O)cc1OC | i | 19.1 | 89.0
N#Cc1ccc(-c2nc3ccc(Br)cn3c2Cc2ccccc2)cc1 | i | 12.8 | 102.0
O=C(Nc1cccc2ccccc12)C1CCN(C(=O)NCc2ccccc2)CC1 | i | -4.7 | 94.0
CC(C)=CC(=O)Nc1nc2ccc([N+](=O)[O-])cc2s1 | + | -7.6 | 105.0
Nc1ccc(C(=O)CC(=O)Nc2ccc(Cl)cc2)cc1 | i | 6.5 | 103.0
CCOc1ccc(C(=O)N2CCc3ccccc32)cc1OCC | i | 4.4 | 96.0
CCCNC(=O)C1(C)CCCN(Cc2ccc(Oc3ccccc3)cc2)C1 (centres undefined) | i | -4.1 | 96.0
Cc1cccc(C)c1C(O)c1ncc(-c2ccccc2Cl)[nH]1 (centres undefined) | i | -3.6 | 98.0
Cc1c(Cl)cccc1NC(=O)CCN1CCC(C(N)=O)CC1 | i | -2.7 | 105.0
CCN(CC)C(=O)Cn1c(=O)c2ccccc2n2c(=S)sc(-c3cccc(C)c3)c12 | + | 51.8 | 452.0
CCC(C)NC(=O)C1CCN(S(=O)(=O)c2ccc(Br)s2)CC1 (centres undefined) | i | 1.5 | 101.0
COc1cccc(NC(=O)N(C)C[C@H]2Oc3cc(Br)ccc3S(=O)(=O)N([C@H](C)CO)C[C@H]2C)c1 | i | -8.4 | 94.0
Cc1cccc(OC(=O)c2ccc3c(=O)n4c(nc3c2)CCC4)c1 | i | 5.9 | 98.0
CC(C)CCNC(=O)CN(C(=O)Cn1nnc(-c2ccccc2F)n1)c1cccc2c1CCCC2 | i | 1.6 | 100.0
O=C(COc1cc2oc(=O)c3c(c2cc1Cl)CCC3)NCCCn1ccnc1 | i | 2.0 | 97.0
CCN1CCN(c2nc3ccccc3nc2C(C#N)C(=O)OC2CCCCC2)CC1 (centres undefined) | i | 11.3 | 100.0
CC(=O)Nc1ccc(NC(=O)CSc2nc(=O)n(Cc3ccncc3)c3c2CCC3)cc1 | i | 1.3 | 100.0
SMILES | Myeloid diff 2 | Exocytosis inh | ABCB6 inh 2
O=C1NC[C@H](CCCCN2CCN(Cc3ccccc3)C(=O)C2=O)N(CC2CCCCC2)C1=O | i | -15.2 | 97.0
O=[N+]([O-])c1ccc(-[n+]2ccc3ccccc3c2)c([N+](=O)[O-])c1 | + | 2.7 | 100.0
CCOC(=O)C1=C(C)NC2=C(C(=O)CC(c3cccs3)C2)C1c1cccs1 (centres undefined) | + | 45.3 | 116.0
CC1=NOC(=O)/C1=C\c1ccc(-c2ccccc2Br)o1 | i | 92.4* | 99.0
CCN(CC1CCCN(CCc2cccc(OC)c2)C1)C(=O)C=C(C)C (centres undefined) | i | 21.8 | 96.0
Cc1cc(C(=O)N2CCC2(C)C(=O)NCCC#N)nn1C (centres undefined) | i | 3.6 | 93.0
COc1ccccc1CCNC(=O)c1ccc(NC(=O)CC2SC(N3CCCCC3)=NC2=O)cc1 (centres undefined) | i | 0.3 | 103.0
Cc1ccccc1C(=O)OCC(=O)NCc1ccco1 | i | 61.5* | 96.0
Clc1ccc2nnc(Cl)n2n1 | + | 2.3 | 90.0
Cc1cc2nc(C(C)(C)C)c(Cc3ccccc3)n2c(C)c1Br | i | 0.3 | 99.0
COc1ccc(/C=C2\CCOC2=O)cc1 | i | 0.4 | 98.0
COc1ccc([C@@H]2C[C@H]3[C@@H](CN2S(=O)(=O)c2ccccc2)C(=O)C[C@@H](c2ccccc2)N3S(=O)(=O)c2ccc(C)cc2)cc1 | i | -0.9 | 100.0
